Out of some 69,000 compounds screened, about 8,600 (12%) showed an effect of 50% or more. The entries come from a sample that favours strong results as a whole.

This assay relates to Plasmodium berghei. Put plainly: Screen against P. berghei liver stage (PbLuc), transformed with Luciferase, at 10uM. The assay is classed as functional, HepG2. The note with it: tested at 10 uM.
Turning to `Fc1ccc(-c2nc(CNC3CCc4ncnn4C3)cs2)cc1` (stereo not given), the INHIBITION came to 48.8%. As to `Cc1nn(C)c2c(N3CCCC3)nc(C3CC3)nc12`, the INHIBITION is reported as 34.5%. Then `Cc1noc(C)c1C(=O)Nc1ccc2ncn(CC(C)C)c(=O)c2c1`, with 29.9%. For `CN(CC(=O)N1CCCCC1c1nccs1)C1CC1` (stereo not given), the INHIBITION is 13.6%. For the compound `CS(=O)(=O)N1CCCC(C(=O)Nc2cnn(COCC(F)(F)F)c2)C1` (stereo not given), the INHIBITION is 4.08%. On to `CCc1cc(C(=O)N2CC[C@@H](c3ccc4c(c3)OCO4)[C@H](O)C2)ccn1`, for which the INHIBITION was determined as 26.5%.

Regarding `CCN1CC2(CCN(CCOCCO)CC2)CC(c2ccccc2)C1=O` (stereo not given), the INHIBITION is given as 7.84%. For the compound `CCNC(=O)c1ccnc(NCC2COc3cc(OC)ccc3C2)c1` (stereo not given), the INHIBITION was found to be 51.6%. Consider `Cc1cn2c(n1)CCC(NC(=O)c1csc(C(C)C)n1)C2` (stereo not given), for which the INHIBITION stood at 19.5%. Regarding `CCN(CC)CCNC(=O)c1cnc(-c2ccccc2)nc1`, the INHIBITION is reported as -8.07%. Consider `O=c1[nH]cnc2c1CCN(S(=O)(=O)c1cccc(OC(F)(F)F)c1)C2`, for which the INHIBITION is -23.7%. Consider `CN(C)c1ncccc1CNc1snc(Cl)c1C#N`, for which the INHIBITION is reported as 49.1%.

`CC(C1CCN(Cc2ccc(OC(F)F)cc2)CC1)N1CCOCC1` (stereo not given): the INHIBITION was 33.7%. Turning to `Cc1ccccc1N1CCN(C(=O)CC(C)C)CC1`, the INHIBITION is on record as 56.5%.

On to `O=C(CC1CC1)N1CCC2(CC(=O)N(c3cccc(F)c3)C2)C1` (stereo not given), for which the INHIBITION was found to be -40.5%.

With `CCN1CCOCC2(CCCN(C(=O)c3conc3C)C2)C1` (stereo not given), the INHIBITION is on record as 12.4%. Regarding `CCN(CC)S(=O)(=O)N1CC[C@H](c2ccccc2)[C@@H]2[C@H]1CCCCN2C`, the INHIBITION was determined as 73.1%. On to `COc1cnc(C2(O)CCN(C(=O)c3ccncc3)CC2)c(OC)n1`, for which the INHIBITION is 37.5%. Then `CS(=O)(=O)N1C[C@H]2CCCN(Cc3ccsc3)[C@H]2C1`, with 21.6%; and `Cc1cnn(CC2CN(c3nnc(C)c(C)c3C#N)CCO2)c1` (stereo not given), with 15.635%.

As for `CC(=O)NCC(=O)N1Cc2cc(C#N)ccc2C1c1cnco1` (stereo not given), the INHIBITION was 65.9%. Take `O[C@@H]1CN(Cc2cccc(F)c2)CC[C@H]1NCc1ccccn1`: the INHIBITION is recorded as 43.05%. With `N#Cc1cccc(CN2C[C@@H](NC(=O)C3CC3)[C@H]3OCCC[C@H]32)c1`, the INHIBITION was found to be 42%. For the compound `CC(=O)NCCNC(=O)CN1CCOC(Cn2cc(C)cn2)C1` (stereo not given), the INHIBITION was 25.6%. Regarding `CCOC(=O)CNC(=O)NCc1cccn1Cc1cccc(C)c1`, the INHIBITION is on record as 45.8%. Regarding `O=C(Cc1ccccn1)N1CC[C@]2(C[C@@H](Oc3ncccc3F)CO2)C1`, the INHIBITION came out at 35.8%. As for `Cc1cnn(CC(=O)N2CCCN(c3nc(C)cs3)CC2)c1`, the figure is 35.9%. Then `CCN1CC2(CCC1=O)CCN(Cc1cccc(C#N)c1)CC2`, with 33.4%; and `NC(=O)c1csc(N2C[C@@H](CN3CCOCC3)[C@@H](CO)C2)n1`, with 20.645%; and `CC(O)CCN(C)C(=O)Nc1cc(F)cc(Br)c1` (stereo not given), with 42.6%.

For the compound `CC(C)(C)NC(=O)COc1ccc(Oc2ccccn2)cc1`, the INHIBITION amounted to 23.7%.

For the compound `COc1ccc2[nH]cc(C(=O)N3C[C@@H](O)[C@H](NS(C)(=O)=O)C3)c2c1`, the INHIBITION was 14.6%. As for `CSc1ncc(CNC(C)c2cnn(-c3ccc(F)cc3F)c2C)cn1` (stereo not given), the INHIBITION was determined as 50.3%. Take `CC(=O)N1CCC2(CC1)CN(CC(C)C)CC21CCNC1=O` (stereo not given): the INHIBITION was -33.1%.

With `CCc1ccc(-n2nnc(C(=O)O)c2-c2ccccn2)cc1`, the INHIBITION is given as 9.84%. With `COC1CCN(c2ccc(NC(=O)Cn3cccc3)cc2)CC1`, the INHIBITION is 14.2%. Take `CC[C@H]1CN(C(=O)c2cccc(-n3cnnc3)n2)CC[C@@]1(C)O`: the INHIBITION was -0.71%. `O=C(COC1CCCC1)NCCCn1nc2ccccn2c1=O`: the INHIBITION stood at -24.6%. For the compound `CN(C)C[C@@H]1CCC[C@@H]2CN(c3cccnc3)C[C@@H]21`, the INHIBITION is recorded as -11%. Then `COCCN1CC(Nc2nc(C3CCCC3)nc3c2cnn3C)CC1=O` (stereo not given), with 25.1%; and `CC1CCN(C(=O)CN(Cc2ccco2)C2CC2)CC1`, with 37%; and `CC1(C)CN=C(N2CCN(CC3CCCCO3)CC2)S1` (stereo not given), with 27.6%. Then `COc1cc(CN(C)C(=O)Nc2cc(C)on2)ccc1SC`, with 40.1%; and `COc1c(CNCCc2c[nH]c3cc(F)ccc23)c(C)nn1C`, with 70.2%; and `Cc1ccccc1C1CCN(CCn2cc(-c3nccn3C)nn2)C1` (stereo not given), with 28%.

For the compound `CN(C)c1ccc(-c2cc(C(=O)O)cc(S(=O)(=O)NC3CC3)c2)cc1`, the INHIBITION amounted to 84.9%.

For the compound `Cn1[nH]c(C2CC2)c(-c2ccc3c(c2)OCO3)c1=N`, the INHIBITION turned out to be 16.5%.

With `COCCc1noc(CN2CCCCC2Cn2cccn2)n1` (stereo not given), the INHIBITION was determined as -2.33%. In the case of `CCOc1cc(Cl)c(CN2CCC3(CCCNC3=O)C2)cc1OC` (stereo not given), the INHIBITION is recorded as 9.41%. As to `O=c1cc(C2CCNCC2)nc(Cc2cccc(Cl)c2)[nH]1`, the INHIBITION was determined as 52.2%. For the compound `O=C(CCCn1cccn1)N1CCCC(n2cncn2)C1` (stereo not given), the INHIBITION was 12.9%.

On to `Cc1c(C(=O)N(CCN(C)C)Cc2ccccn2)oc2ccccc12`, for which the INHIBITION stood at 63.7%.

As for `Cc1cnn(CC2CCCN2c2ccc(C#N)cn2)c1` (stereo not given), the INHIBITION was determined as -16%.

With `O=C(NC1CC(F)(F)C1)[C@]12COC[C@H]1CN(Cc1ccccc1)C2`, the INHIBITION stood at 61.1%. Then `CCS(=O)(=O)NCC(=O)N(C1CC1)C1Cc2ccccc2C1`, with 7.39%. Turning to `CN1CC2(CCN(C(=O)Cn3ncc4ccccc4c3=O)CC2)OC1=O`, the INHIBITION is given as 36.3%. As for `CC(C)c1noc(C[S+]([O-])CC(=O)Nc2cc(F)ccc2F)n1` (stereo not given), the figure is 56.3%. `COc1cccc(CNCc2cccnc2-n2cccn2)c1OC`: the INHIBITION is listed as 16.2%. For `CCc1ccc(-c2cc(C(F)(F)F)nc(N3CCC(N)CC3)n2)cc1`, the INHIBITION is given as 91.4%. For the compound `COC(=O)c1cccc(C2CNCCN2C)c1` (stereo not given), the INHIBITION is reported as 32.7%. As for `CCC(C)C(=O)NCc1cccc(N2CCCCC2=O)c1` (stereo not given), the figure is 11.6%. On to `COc1cccc(CNCc2c(C(C)C)nn(C)c2N(C)C)c1OC`, for which the INHIBITION was found to be -7.84%. Regarding `O=C(COc1ccc(Cl)cc1)N1CCN(c2cnccn2)CC1`, the INHIBITION stood at -126%. Consider `Cc1cc(C(=O)NCCN2CCCc3ccccc32)[nH]n1`, for which the INHIBITION was 48.8%. Turning to `Cn1cc(CN2CCO[C@@H]3CN(C4CCCC4)C[C@@H]3C2)cn1`, the INHIBITION was 41.2%. Then `CNC(=O)c1c[nH]nc1C1CCCN1c1ncccn1` (stereo not given), with 23.9%; and `O=C(c1ccccc1)N1CCOC2CNCC[C@H]21` (stereo not given in full), with 28.5%. On to `Cc1ccc(CN2CC[C@H]3[C@H]2CCN3S(C)(=O)=O)s1`, for which the INHIBITION came out at 58.7%. On to `CCc1noc(CNCC2CCCN2c2cccnn2)n1` (stereo not given), for which the INHIBITION is recorded as 19.5%. Take `O=S1(=O)c2ccccc2C2(CCN(Cc3cccnc3)C2)N1CC1CC1` (stereo not given): the INHIBITION turned out to be 76.5%. Regarding `O=C(Nc1ccc2c(c1)OCO2)N1CCN(CCn2ccnc2)CC1`, the INHIBITION is 6.99%. For the compound `CN(Cc1ccsc1)C(=O)CNC(=O)N1CCc2ccccc2C1`, the INHIBITION is given as 54.8%. Regarding `CN1CCN(C(=O)[C@@H]2CC[C@@H]3[C@@H](CCN3c3ncccn3)O2)CC1`, the INHIBITION came to 34.6%. On to `CN(C)S(=O)(=O)N1C[C@H]2CC[C@@H](C1)N(C/C=C/c1ccc(F)cc1)C2`, for which the INHIBITION is recorded as 30.7%. Regarding `CCS(=O)(=O)Nc1ccc2oc(C)c(C(C)=O)c2c1`, the INHIBITION is listed as 28.5%.

In the case of `Cc1ccc(C(CCNCCCN(C)C)C2CCOC(C)(C)C2)cc1` (stereo not given), the INHIBITION was 32.3%. For `CC(=O)N(Cc1noc(C)n1)C1CCN(CC2(O)CCCCC2)C1` (stereo not given), the INHIBITION was determined as 33.7%. As to `CN(C)C(=O)COCc1nnc2n1CCN(Cc1ccsc1)C2`, the INHIBITION is on record as 39.4%. With `Cc1ccc(CNc2cc3[nH]c(O)nc3cc2C)cc1`, the INHIBITION is -46.3%. Consider `CN(Cc1cnn(C)c1)C(=O)Cc1ccc2c(c1)OCCO2`, for which the INHIBITION came out at -18.5%. As for `Cc1cnn(C2CCCN(C(=O)c3ccc(Cn4ccnc4)cc3)C2)c1` (stereo not given), the figure is 16.9%; as for `Cc1noc(C)c1CC(=O)N1CCc2sccc2C1`, 19.2%. For `O=C(NCC1CCOC1)N1CCN(Cc2ccc3c(c2)OCO3)CC1` (stereo not given), the INHIBITION is listed as 33.3%. Consider `Fc1ccc(-c2n[nH]cc2CNCCn2cccn2)cc1`, for which the INHIBITION stood at 77.6%. With `CCN(C)CC(C)Cn1cnc(-c2ccccc2)c1C` (stereo not given), the INHIBITION is given as -107%. As for `CSc1nnc(CNC(=O)Nc2ccccc2F)n1C`, the figure is 31.7%.

Turning to `Cn1cc(-c2cnc(-c3ccnn3C)nc2)cc1C(=O)N1CCCC1`, the INHIBITION was -4.26%. As for `CN1C(=O)CC2(CCN(S(=O)(=O)C3CC3)CC2)c2ccccc21`, the INHIBITION is recorded as 55.6%.

`CCc1nnc2n1CCN(C(=O)c1cnc(-c3cccs3)s1)C2`: the INHIBITION is given as 19.3%. For the compound `Cc1ccc(CN2CCC[C@]3(C(=O)O)CN(CC4CC4)C[C@@H]3C2)s1`, the INHIBITION is reported as -27.6%. Consider `CCc1nc(C2CCCN2Cc2nc(C(C)(C)C)no2)no1` (stereo not given), for which the INHIBITION was found to be 71.2%. As to `CCOCC1CN(C(=O)c2ccnnc2)Cc2cnn(CC)c21` (stereo not given), the INHIBITION was 5.44%. In the case of `CNc1nc(CNC(=O)Nc2cc(Cl)ccc2F)cs1`, the INHIBITION is reported as -41.85%. Then `O=C(C1CCC1)N1C[C@@H]2CN(c3ccccc3)C(=O)[C@@H]2C1`, with 46.9%; and `Cc1ccc2cnn(CCC(=O)Nc3c(C)nn(C)c3C)c2c1`, with -8.19%.

For the compound `CCN(Cc1noc(C2CCC2)n1)C(=O)c1cnc2ccccc2c1`, the INHIBITION is reported as 7.44%. For `CC(O)c1cn(CC2CCN(C(=O)CN(C)C(C)C)CC2)nn1` (stereo not given), the INHIBITION is 8.51%. Turning to `CC(=O)N1CCCN(C(=O)c2ccc(=O)n(C)c2)c2ccccc21`, the INHIBITION was 62.6%. For `Cc1ccc(S(=O)(=O)NC[C@H]2OC[C@@H](NCc3ccncc3)[C@@H]2O)cc1`, the INHIBITION is reported as 53.2%.

On to `OCc1cn(CC2CCN(C3CCSC3)CC2)nn1` (stereo not given), for which the INHIBITION was determined as -14.1%.

For `CC1Cc2ccccc2N1Cc1occc1C(=O)NCC(=O)N(C)C` (stereo not given), the INHIBITION came out at 53.9%. As for `Fc1cccc(N2CCCC3(CN(Cc4nccs4)CCO3)C2)c1` (stereo not given), the figure is 88.2%; as for `O=C(c1ccccn1)N1CCC2(CC1)COC(COCC1CC1)C2` (stereo not given), 23.5%; as for `c1csc(NCc2n[nH]c3c2CCN(CC2CC2)C3)n1`, 41.2%. Then `Cc1nn(C)c(C)c1-c1cnc(C2CCCN(S(C)(=O)=O)C2)cn1` (stereo not given), with -6.92%.
